Assay outcomes (PubChem)
MITF primary – inhibitors of human MITF | O75030 | AlphaScreen MITF homodimerization, bead proximity signal | inhibition, % at 2.6 µM | 650,000 compounds, 0.91% hits | AID 1259374; in the data active = inhibition above about 50%;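 also: 0% = vehicle wells with protein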
Target sequence (O75030 whole entry, looked up): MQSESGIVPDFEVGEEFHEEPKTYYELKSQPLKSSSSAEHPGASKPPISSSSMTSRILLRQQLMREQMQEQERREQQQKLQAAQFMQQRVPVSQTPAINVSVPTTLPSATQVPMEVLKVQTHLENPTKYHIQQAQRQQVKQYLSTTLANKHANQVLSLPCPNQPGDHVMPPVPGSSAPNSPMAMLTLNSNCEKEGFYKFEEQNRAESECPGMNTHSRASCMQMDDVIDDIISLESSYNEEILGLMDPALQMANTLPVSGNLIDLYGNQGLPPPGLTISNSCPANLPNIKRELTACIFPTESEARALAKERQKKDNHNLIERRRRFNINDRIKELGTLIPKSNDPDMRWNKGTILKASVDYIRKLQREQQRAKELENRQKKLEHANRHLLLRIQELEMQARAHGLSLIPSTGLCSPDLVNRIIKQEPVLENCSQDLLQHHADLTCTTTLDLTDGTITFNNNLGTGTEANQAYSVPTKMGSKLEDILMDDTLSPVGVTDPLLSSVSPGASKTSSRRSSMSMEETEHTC
GPR151 activ – human GPR151 activation; Q8TDV0; PathHunter beta-arrestin GPR151 cells, luminescence; activation, % at 11.2 µM; 650,000 compounds, 1% hits; in the data active = activation above about 4.9%;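 also: 0% = median of compound wells and 100% = cells with positive control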
TEAD-YAP block – TEAD-YAP interaction inhibition | HEK-TIYL cells, TEAD-Gal4/YAP UAS-luciferase luminescence | 640,000 compounds, 1.4% hits | inhibition, % at 9.12 µM | AID 1259422; in the data active = inhibition above about 32%;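 also: 0% = median of test compound wells and 100% = reference inhibitor wells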
FBW7 act – activators of human E3 ligase FBW7 | AID 1259310 | Q969H0 | AlphaScreen FBW7–phospho-cyclin E peptide binding, activator screen | 650,000 compounds, 0.13% hits | normalized activity (activation), % at 26.1 µM; in the data active = normalized activity above about 1.9%;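 also: purified mutant Fbw7 with reduced substrate affinity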
An asterisk follows results filed as active; . = no result given. Only some compounds are listed: those with a hit (about 3.4% of all), similar ones and a draw of the others.

SMILES	MITF primary	GPR151 activ	TEAD-YAP block	FBW7 act
Cn1c(Nc2nc(NCc3nc4ccccc4[nH]3)c3ncn(-c4ccccc4)c3n2)nc2ccccc21	10	0	19	0
COc1ccccc1NC1=C/C(=N/S(=O)(=O)c2ccccc2)c2ccccc2C1=O	71*	-1	48*	-1
CC(=O)C1=C(C)NC(SCC(=O)c2ccc(C)c(C)c2)=C(C#N)C1c1ccco1 (stereo not drawn)	23	0	9	1.9*
CCOC(=O)c1c(C)nc(Nc2nc3ccccc3o2)nc1-c1ccccc1	-6	2	-5	0
Nc1c(C(=O)NC2CC2)sc2nc(-c3ccc4c(c3)OCO4)ccc12	7	-1	42*	0
Cc1ccc(-c2cc(C(=O)N3CCOCC3)no2)cc1	3	-3	43*	0
CCN(CC)CCn1nc2c3c(cccc3c1=O)-c1ccccc1-2	9	2	81*	0
CC(=O)Nc1ccc(-c2cc(C(=O)O)c3c(-c4ccc(C)cc4)[nH]nc3n2)cc1	2	2	-2	0
CCc1nc2ccccc2c2nn(CC(=O)NCc3ccco3)c(=O)n12	7	0	6	0
Cc1ccccc1-n1ncc(C(C)NC(=O)c2c(C)nc3sccn23)c1C (stereo not drawn)	-4	0	59*	1
COc1cccc(C(=O)NCCCS(=O)(=O)N2CCN(c3ncccn3)CC2)c1OC	2	0	6	0
Cc1cc(C(=O)COC(=O)c2cccnc2Cl)c(C)n1CC1CCCO1 (stereo not drawn)	13	-7	66*	0
NC(=O)Nc1ccc(C(=O)OCC(=O)NC2CCCCC2)cc1	6	-1	34*	0
O=C(N/N=C/c1ccccc1O)c1n[nH]c2c1CCC2	18	-1	33*	-1
Cc1ccc(OCC(=O)Nc2ccccc2F)c(Br)c1	1	-1	38*	0
CN(CCNC(=O)CCn1nc(-c2ccccc2)ccc1=O)Cc1ccccc1	-8	2	8	0
CSc1nnc2c(n1)OC(c1cccc(F)c1)Nc1ccccc1-2 (stereo not drawn)	9	0	-7	0
CCOc1ccc(N(C(C)C(=O)Nc2ccc(Cl)cc2C)S(C)(=O)=O)cc1 (stereo not drawn)	10	1	6	1
CCOC(=O)CN(Cc1ccccc1)c1ccnc(Nc2ccc(-n3nc(C)nc3C)cc2)n1	0	1	53*	0
CCOC(=O)C1CCN(c2nc(-c3ccncc3)nc3cnccc23)CC1	-4	4	33*	0
COc1ccc(CN2CCCCC2)c(OC)c1OC	21	-2	-4	0
Cc1cc(Cl)ccc1OCC(=O)Nc1ncccn1	6	1	-19	0
O=C(CC(NCc1ccccc1)C(=O)O)Nc1cccc(Cl)c1Cl (stereo not drawn)	-29	-2	-3	0
O=C(c1ccccc1Br)N1CCN(c2ccc([N+](=O)[O-])c(N3CCCCC3)c2)CC1	17	0	17	0
O=C1CCCN1CCn1cnc2c(NCc3ccccc3)nc(NC3CCC(O)CC3)nc21 (stereo not drawn)	-4	-1	-2	0
SMILES	MITF primary	GPR151 activ	TEAD-YAP block	FBW7 act
COCCn1c(C)cc(C(=O)CN2C(=O)NC(C)(c3ccc(C(C)(C)C)cc3)C2=O)c1C (stereo not drawn)	2	1	36*	0
CCOC(=O)CNc1ncnc2scc(-c3ccccc3)c12	2	0	35*	0
C=C(C)C(=O)OC[C@@H]1CN2[C@@H](CC[C@@H](C)[C@@H]2c2ccc(Br)cc2)C(=O)O1	23	-1	.	0
COCCOC(=O)c1ccc(NC(=O)c2ccc(C(C)(C)C)cc2)cc1	1	0	46*	-1
O=S(=O)(c1ccc(NC(=S)N/N=C/c2cccc(O)c2O)cc1)N1CCOCC1	59*	0	4	-1
Cc1ccc(NC(=O)c2cc(S(=O)(=O)NCCC3=CCCCC3)ccc2F)cc1F	16	-3	34*	1
CC(=O)Nc1cc2nn(-c3ccccc3)nc2cc1C	-12	-7	50*	0
O=C(CCOc1ccccc1)NCC1CCC2(CCN(Cc3ccncc3)CC2)O1 (stereo not drawn)	5	1	7	0
Cc1ccc(C2C(=O)N(C3CCCCC3)CC(=O)N2C2CCCCC2)cc1 (stereo not drawn)	3	0	-7	0
Cc1cc(NCCCN2CCCC2=O)nc(NC2CCC(O)CC2)n1 (stereo not drawn)	-7	1	-3	0
N#C/C(C(=O)N1CCOCC1)=c1/s/c(=C\c2ccco2)c(=O)n1Cc1ccco1	4	-1	5	0
COc1ccc2cc(S(=O)(=O)n3cnc4cc(C)c(C)cc43)ccc2c1	11	1	67*	0
CCOC(=O)c1c(NC(N)=S)sc2c1CCCC2	20	-1	6	0
CC(=O)Nc1cccc(-c2cnc(NCc3cccc(Cl)c3)c3nccn23)c1	-9	0	69*	-1
N/C(=N\N=C/c1ccc(O)cc1O)c1ccccn1	20	-5	84*	-1
COC(=O)COc1ccc(NC(=O)c2ccc(C(C)(C)C)cc2)cc1	-22	-1	43*	0
CCCCN(CC)S(=O)(=O)c1ccccc1[N+](=O)[O-]	8	1	47*	0
CCOc1ccccc1Nc1c(-c2ccc(Cl)cc2)c(=O)c1=O	0	2	-13	0
COc1ccc(C)cc1Nc1c2c(nc3ncnn13)CCC2	8	0	38*	0
CNC(=O)CN(c1cccc(Cl)c1)S(=O)(=O)c1ccc(OC)cc1	-6	1	45*	0
CN(c1ccccc1)S(=O)(=O)c1ccc(C(=O)Nc2ccc(-c3nc4ccccc4[nH]3)cc2)cc1	7	1	-6	1
COc1ccc(CCNC(=O)CC(C)=O)cc1	5	1	-8	0
N/C(=N\N=C\c1c(O)ccc2ccccc12)c1ccccn1	11	-2	60*	-1
COc1ccc(C)cc1NC(=O)NCc1cc(C)n(C)n1	0	1	35*	0
COC(=O)CN1C(=O)C2(OCCCO2)c2cc(C)ccc21	6	1	1	0
SMILES	MITF primary	GPR151 activ	TEAD-YAP block	FBW7 act
Cc1nn2c(=O)/c(=C\c3ccccn3)sc2nc1=O	70*	1	-2	0
COc1ccc(NS(=O)(=O)c2c(C)cc(C)cc2C)cc1OC	3	0	45*	0
COc1ccc(C(=O)COc2ccc3c(C)c(Cl)c(=O)oc3c2)cc1	4	1	5	0
COc1ccc(NC(=O)CCS(=O)(=O)Cc2ccccc2)c([N+](=O)[O-])c1	-7	0	58*	0
CC(C)=CCC/C(C)=C/CC(C)(C)CNCCN1CCNCC1	-4	-2	58*	1
COc1ccc(-c2nccc(Nc3cc(OC)c(OC)c(OC)c3)n2)cn1	5	0	60*	0
CCOc1cc(C=O)ccc1OCc1ccc(C(=O)OC)o1	-2	1	-2	0
